Measurements as given in ChEMBL document CHEMBL1961873, “Compounds: GSK PKIS; Assays: Nanosyn kinase panel” (2012).

How the values were obtained:
[1] = molecular target: Ribosomal protein S6 kinase alpha-6 (Homo sapiens) (UniProt Q9UK32); conditions: at 1 µM;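 note: each value is a mean inhibition of RSK4 from a GSK PKIS panel screen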
[2] = molecular target: T1, Serine/threonine-protein kinase Sgk1 (Homo sapiens) (UniProt O00141); conditions: at 0.1 µM
T1 sequence (whole entry): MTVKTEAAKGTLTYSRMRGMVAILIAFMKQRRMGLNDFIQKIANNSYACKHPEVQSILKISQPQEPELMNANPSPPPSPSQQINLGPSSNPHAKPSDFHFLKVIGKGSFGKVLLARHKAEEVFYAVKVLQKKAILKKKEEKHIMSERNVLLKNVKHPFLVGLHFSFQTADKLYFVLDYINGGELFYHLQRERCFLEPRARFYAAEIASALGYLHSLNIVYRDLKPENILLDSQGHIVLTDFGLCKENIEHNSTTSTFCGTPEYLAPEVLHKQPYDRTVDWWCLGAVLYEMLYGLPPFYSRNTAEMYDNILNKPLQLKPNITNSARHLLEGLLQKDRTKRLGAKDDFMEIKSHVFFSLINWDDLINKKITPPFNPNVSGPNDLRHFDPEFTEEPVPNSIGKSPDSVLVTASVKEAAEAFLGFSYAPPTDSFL

[3] = molecular target: T1, Serine/threonine-protein kinase Sgk1 (Homo sapiens); conditions: at 1 µM
[4] = molecular target: T2, Serine/threonine-protein kinase Sgk2 (Homo sapiens) (UniProt Q9HBY8); conditions: at 0.1 µM
T2 sequence (whole entry): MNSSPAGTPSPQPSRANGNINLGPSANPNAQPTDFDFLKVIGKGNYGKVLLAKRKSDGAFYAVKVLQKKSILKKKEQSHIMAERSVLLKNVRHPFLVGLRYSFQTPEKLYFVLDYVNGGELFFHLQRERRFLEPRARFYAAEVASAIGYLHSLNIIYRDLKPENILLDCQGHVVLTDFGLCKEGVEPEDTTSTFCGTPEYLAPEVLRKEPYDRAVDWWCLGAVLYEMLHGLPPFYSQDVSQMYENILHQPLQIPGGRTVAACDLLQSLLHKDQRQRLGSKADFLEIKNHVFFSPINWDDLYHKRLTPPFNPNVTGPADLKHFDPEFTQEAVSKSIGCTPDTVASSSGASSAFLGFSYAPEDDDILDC

[5] = molecular target: T2, Serine/threonine-protein kinase Sgk2 (Homo sapiens); conditions: at 1 µM
[6] = molecular target: T3, Serine/threonine-protein kinase Sgk3 (Homo sapiens) (UniProt Q96BR1); conditions: at 0.1 µM
T3 sequence (whole entry): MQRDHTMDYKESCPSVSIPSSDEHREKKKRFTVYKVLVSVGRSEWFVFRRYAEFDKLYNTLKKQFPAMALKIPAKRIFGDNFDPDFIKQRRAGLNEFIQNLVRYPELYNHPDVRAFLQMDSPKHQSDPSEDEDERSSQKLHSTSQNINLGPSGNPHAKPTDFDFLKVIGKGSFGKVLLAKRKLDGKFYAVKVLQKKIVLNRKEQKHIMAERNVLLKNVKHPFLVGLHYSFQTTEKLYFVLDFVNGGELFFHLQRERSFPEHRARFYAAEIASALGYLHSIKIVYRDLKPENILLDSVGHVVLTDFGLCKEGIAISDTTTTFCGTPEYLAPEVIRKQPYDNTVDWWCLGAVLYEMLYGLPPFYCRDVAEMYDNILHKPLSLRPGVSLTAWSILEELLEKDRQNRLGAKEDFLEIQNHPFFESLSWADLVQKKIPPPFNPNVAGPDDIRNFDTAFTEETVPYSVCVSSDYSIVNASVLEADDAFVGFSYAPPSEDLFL

[7] = molecular target: T3, Serine/threonine-protein kinase Sgk3 (Homo sapiens); conditions: at 1 µM
[8] = molecular target: 5'-AMP-activated protein kinase catalytic subunit alpha-1 (Homo sapiens) (UniProt Q13131); conditions: at 0.1 µM
Chain of 5'-AMP-activated protein kinase catalytic subunit alpha-1 (Homo sapiens) (Q13131 whole entry, looked up): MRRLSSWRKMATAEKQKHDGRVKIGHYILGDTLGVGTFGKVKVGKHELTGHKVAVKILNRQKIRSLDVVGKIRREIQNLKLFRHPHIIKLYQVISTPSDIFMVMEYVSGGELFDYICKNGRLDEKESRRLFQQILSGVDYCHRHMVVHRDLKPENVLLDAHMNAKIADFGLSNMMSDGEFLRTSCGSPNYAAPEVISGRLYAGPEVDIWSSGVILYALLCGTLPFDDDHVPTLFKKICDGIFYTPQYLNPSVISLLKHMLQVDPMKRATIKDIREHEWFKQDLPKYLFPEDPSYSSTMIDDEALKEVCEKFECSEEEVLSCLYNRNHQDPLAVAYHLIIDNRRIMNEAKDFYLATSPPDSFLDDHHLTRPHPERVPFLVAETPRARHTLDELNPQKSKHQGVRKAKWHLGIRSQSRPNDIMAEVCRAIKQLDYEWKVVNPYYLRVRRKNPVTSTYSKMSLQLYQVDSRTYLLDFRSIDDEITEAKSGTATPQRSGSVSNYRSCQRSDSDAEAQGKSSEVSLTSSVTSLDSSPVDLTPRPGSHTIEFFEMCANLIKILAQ

[9] = molecular target: 5'-AMP-activated protein kinase catalytic subunit alpha-1 (Homo sapiens) (UniProt Q13131); conditions: at 1 µM
[10] = molecular target: 5'-AMP-activated protein kinase catalytic subunit alpha-2 (Homo sapiens) (UniProt P54646); conditions: at 0.1 µM
Chain of 5'-AMP-activated protein kinase catalytic subunit alpha-2 (Homo sapiens) (P54646 whole entry, looked up): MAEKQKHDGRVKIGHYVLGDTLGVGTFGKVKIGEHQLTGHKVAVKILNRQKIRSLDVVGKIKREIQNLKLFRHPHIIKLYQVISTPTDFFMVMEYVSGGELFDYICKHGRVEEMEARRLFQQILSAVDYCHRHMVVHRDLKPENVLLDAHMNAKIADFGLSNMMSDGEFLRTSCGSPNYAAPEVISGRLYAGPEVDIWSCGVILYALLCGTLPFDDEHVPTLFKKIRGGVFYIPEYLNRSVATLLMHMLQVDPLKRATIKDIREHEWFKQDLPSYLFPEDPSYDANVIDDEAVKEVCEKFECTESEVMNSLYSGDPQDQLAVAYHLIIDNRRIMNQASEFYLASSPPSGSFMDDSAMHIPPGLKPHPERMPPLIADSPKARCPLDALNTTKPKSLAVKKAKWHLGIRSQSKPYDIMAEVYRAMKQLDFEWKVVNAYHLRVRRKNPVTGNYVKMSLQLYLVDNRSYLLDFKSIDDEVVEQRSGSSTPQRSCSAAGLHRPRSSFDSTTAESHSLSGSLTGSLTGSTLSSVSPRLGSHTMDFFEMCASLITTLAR

[11] = molecular target: 5'-AMP-activated protein kinase catalytic subunit alpha-2 (Homo sapiens) (UniProt P54646); conditions: at 1 µM
[12] = molecular target: T4, NUAK family SNF1-like kinase 1 (Homo sapiens) (UniProt O60285); conditions: at 0.1 µM
T4 sequence (whole entry): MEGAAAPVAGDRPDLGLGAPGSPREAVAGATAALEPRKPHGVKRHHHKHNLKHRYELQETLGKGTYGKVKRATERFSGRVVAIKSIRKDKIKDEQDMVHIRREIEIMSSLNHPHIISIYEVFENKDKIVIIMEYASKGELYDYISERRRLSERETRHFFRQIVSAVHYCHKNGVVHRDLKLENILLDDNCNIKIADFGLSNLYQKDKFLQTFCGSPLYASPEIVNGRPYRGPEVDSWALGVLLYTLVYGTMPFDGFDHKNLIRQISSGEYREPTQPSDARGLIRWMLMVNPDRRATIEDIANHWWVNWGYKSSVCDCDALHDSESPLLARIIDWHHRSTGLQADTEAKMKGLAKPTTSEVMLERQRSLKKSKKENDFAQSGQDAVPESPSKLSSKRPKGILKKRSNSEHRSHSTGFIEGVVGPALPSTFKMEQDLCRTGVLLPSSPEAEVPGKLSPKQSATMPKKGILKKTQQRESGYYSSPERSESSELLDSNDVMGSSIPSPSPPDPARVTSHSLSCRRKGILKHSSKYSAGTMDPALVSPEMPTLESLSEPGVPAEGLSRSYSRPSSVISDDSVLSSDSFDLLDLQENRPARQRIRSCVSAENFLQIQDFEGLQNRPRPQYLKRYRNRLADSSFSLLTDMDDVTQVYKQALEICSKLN

[13] = molecular target: T4, NUAK family SNF1-like kinase 1 (Homo sapiens); conditions: at 1 µM
[14] = molecular target: T5, Serine/threonine-protein kinase BRSK1 (Homo sapiens) (UniProt Q8TDC3); conditions: at 0.1 µM
T5 sequence (whole entry): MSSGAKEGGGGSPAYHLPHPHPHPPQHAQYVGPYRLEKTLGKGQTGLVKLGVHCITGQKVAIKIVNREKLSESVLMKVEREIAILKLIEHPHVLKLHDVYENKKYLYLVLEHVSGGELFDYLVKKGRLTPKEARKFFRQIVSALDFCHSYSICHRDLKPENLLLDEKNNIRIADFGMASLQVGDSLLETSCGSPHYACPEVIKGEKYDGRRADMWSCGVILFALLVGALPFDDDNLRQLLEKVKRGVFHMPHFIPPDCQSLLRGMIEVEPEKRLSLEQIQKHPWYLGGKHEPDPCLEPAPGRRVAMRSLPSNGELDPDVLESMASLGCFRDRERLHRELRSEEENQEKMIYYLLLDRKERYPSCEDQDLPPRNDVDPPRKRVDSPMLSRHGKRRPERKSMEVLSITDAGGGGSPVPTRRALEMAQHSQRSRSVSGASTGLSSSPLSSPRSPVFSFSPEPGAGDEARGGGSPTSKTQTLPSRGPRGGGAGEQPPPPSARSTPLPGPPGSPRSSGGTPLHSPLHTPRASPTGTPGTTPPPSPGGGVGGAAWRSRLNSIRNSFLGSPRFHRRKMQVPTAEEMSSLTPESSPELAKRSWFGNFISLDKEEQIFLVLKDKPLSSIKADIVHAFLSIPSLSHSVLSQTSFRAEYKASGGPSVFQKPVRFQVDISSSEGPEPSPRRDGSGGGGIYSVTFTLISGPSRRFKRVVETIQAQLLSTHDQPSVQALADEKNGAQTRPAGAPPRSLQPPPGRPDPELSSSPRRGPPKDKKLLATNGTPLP

[15] = molecular target: T5, Serine/threonine-protein kinase BRSK1 (Homo sapiens); conditions: at 1 µM
[16] = molecular target: T6, Serine/threonine-protein kinase BRSK2 (Homo sapiens) (UniProt Q8IWQ3); conditions: at 0.1 µM
T6 sequence (whole entry): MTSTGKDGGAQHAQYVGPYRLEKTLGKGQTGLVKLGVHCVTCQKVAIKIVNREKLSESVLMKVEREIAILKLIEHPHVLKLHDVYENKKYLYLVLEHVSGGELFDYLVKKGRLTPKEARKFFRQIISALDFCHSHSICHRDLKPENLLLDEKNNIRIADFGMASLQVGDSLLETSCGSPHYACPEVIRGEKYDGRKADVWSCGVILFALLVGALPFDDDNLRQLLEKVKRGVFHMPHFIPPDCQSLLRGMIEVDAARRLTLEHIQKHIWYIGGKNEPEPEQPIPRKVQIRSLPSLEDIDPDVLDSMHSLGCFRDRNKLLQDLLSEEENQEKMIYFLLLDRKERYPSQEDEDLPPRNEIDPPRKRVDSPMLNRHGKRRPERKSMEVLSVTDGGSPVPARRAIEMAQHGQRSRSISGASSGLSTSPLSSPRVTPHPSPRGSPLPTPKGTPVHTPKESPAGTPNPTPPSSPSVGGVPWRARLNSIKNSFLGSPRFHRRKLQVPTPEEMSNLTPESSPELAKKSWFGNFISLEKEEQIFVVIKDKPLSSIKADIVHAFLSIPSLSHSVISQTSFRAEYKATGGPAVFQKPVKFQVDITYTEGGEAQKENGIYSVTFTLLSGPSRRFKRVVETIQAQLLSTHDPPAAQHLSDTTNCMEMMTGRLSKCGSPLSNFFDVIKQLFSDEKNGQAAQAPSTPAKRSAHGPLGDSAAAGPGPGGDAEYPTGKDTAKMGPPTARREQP

[17] = molecular target: T6, Serine/threonine-protein kinase BRSK2 (Homo sapiens); conditions: at 1 µM
[18] = molecular target: Calcium/calmodulin-dependent protein kinase type 1D (Homo sapiens) (UniProt Q8IU85); conditions: at 0.1 µM
Chain of Calcium/calmodulin-dependent protein kinase type 1D (Homo sapiens) (Q8IU85 whole entry, looked up): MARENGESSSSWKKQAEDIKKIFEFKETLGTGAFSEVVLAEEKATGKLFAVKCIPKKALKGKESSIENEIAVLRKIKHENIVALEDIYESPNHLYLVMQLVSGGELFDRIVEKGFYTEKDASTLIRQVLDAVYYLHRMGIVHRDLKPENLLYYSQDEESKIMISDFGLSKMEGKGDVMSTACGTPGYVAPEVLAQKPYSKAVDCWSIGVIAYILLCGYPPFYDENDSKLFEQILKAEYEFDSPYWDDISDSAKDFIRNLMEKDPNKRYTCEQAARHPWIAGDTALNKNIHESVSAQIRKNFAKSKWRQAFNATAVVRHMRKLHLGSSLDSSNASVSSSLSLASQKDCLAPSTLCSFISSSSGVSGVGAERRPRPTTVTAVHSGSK

[19] = molecular target: Calcium/calmodulin-dependent protein kinase type 1D (Homo sapiens) (UniProt Q8IU85); conditions: at 1 µM
[20] = molecular target: Calcium/calmodulin-dependent protein kinase type II subunit alpha (Homo sapiens) (UniProt Q9UQM7); conditions: at 0.1 µM;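 note: reported values are averages (mean inhibition of CAMK2A)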
Chain of Calcium/calmodulin-dependent protein kinase type II subunit alpha (Homo sapiens) (Q9UQM7 whole entry): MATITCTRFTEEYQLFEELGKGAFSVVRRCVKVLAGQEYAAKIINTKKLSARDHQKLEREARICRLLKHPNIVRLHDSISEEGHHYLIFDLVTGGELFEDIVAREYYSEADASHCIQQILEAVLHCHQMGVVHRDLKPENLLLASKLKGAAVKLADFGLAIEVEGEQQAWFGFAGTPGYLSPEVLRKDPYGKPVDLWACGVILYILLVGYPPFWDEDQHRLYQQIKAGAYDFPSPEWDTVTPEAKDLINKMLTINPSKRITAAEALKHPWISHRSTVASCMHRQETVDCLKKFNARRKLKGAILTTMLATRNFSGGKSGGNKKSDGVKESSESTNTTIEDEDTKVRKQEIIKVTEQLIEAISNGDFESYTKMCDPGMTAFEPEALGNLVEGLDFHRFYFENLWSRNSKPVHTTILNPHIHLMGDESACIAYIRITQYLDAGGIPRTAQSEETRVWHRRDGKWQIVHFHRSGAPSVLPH

Chain of Ribosomal protein S6 kinase alpha-6 (Homo sapiens) (Q9UK32 whole entry): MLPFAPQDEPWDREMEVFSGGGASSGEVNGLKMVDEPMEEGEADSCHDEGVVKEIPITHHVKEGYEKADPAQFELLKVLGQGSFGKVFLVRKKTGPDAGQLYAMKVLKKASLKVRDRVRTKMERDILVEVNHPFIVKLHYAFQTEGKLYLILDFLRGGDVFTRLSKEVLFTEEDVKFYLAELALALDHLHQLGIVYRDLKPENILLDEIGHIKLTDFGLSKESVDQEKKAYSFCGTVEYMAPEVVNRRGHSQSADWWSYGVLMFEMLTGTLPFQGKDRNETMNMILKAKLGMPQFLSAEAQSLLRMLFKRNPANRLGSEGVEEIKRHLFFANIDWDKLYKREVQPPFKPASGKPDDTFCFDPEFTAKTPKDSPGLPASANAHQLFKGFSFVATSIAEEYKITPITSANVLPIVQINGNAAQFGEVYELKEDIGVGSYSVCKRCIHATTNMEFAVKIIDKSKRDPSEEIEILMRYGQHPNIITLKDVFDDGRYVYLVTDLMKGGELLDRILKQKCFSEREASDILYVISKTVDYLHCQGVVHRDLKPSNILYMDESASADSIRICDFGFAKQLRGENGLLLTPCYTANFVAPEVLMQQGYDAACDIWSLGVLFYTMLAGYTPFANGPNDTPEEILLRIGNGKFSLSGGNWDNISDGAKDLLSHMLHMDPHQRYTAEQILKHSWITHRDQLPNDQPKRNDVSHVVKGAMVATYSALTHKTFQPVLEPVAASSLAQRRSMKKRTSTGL

Structure (SMILES) | inhibition [1] [%] | inhibition [2] [%] | inhibition [3] [%] | inhibition [4] [%] | inhibition [5] [%] | inhibition [6] [%] | inhibition [7] [%] | inhibition [8] [%] | inhibition [9] [%] | inhibition [10] [%] | inhibition [11] [%] | inhibition [12] [%] | inhibition [13] [%] | inhibition [14] [%] | inhibition [15] [%] | inhibition [16] [%] | inhibition [17] [%] | inhibition [18] [%] | inhibition [19] [%] | inhibition [20] [%]
COc1ccc2ncn(-c3cc(O[C@H](C)c4ccccc4C(F)(F)F)c(C(N)=O)s3)c2c1 | 9.8 | 0.33 | 0.95 | -1.23 | 0.53 | -0.12 | 0.72 | -0.57 | 3.14 | 0.8 | 2.72 | 5.12 | 43.5 | 2.49 | 25.8 | 6.06 | 36.5 | 0.14 | 1.96 | -1.63
CC1=C(C(=O)Nc2ccc3[nH]ncc3c2)C(c2ccc(F)cc2)N=C(c2ccc(C(F)(F)F)nc2)N1 (stereo not given) | 0.46 | 1.43 | 2.75 | 2.27 | 4.47 | 4.38 | 2.31 | 1.92 | 8.74 | 0.84 | 4.16 | 2.72 | -3.57 | 1.01 | 3.19 | 0.18 | 5.63 | 0.25 | 1.37 | 0.55
CN(c1ccc(NC(=O)NCCN2CCOCC2)cc1)c1ccnc(Nc2ccc(CS(C)(=O)=O)cc2)n1 | 2.33 | 2.3 | 5 | 1.89 | 3.1 | 4.46 | 2.63 | 3.65 | 4.22 | 0.93 | 4.4 | 8.2 | 41.6 | -2.24 | 4.74 | 2.43 | 5.48 | -0.41 | 0.15 | 1.72
